Screening data: PubChem, several laboratories
Only some compounds are listed: those with a hit (about 4.3% of all), similar ones and a draw of the others.
NALP1 inh: NALP1 inhibition. S. cerevisiae NALP1/ASC/caspase-1 growth, X-gal OD620, 72 h. inhibition, % at 10 µM. 0.61% of 280,000 active; in the data active = inhibition mostly above about 24%, no sharp cut-off; inactive = mostly below about 32%
CR mimetic SO: lowers age-related superoxide in aged yeast cells. S. cerevisiae aged cells, superoxide DHE fluorescence; hits give low values. superoxide response (% of plate mean), % at 10 µM. 0.18% of 330,000 active;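 active = superoxide response under a set limit, about three screen SD below normal, cut at about 65% in these data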;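 also: yeast aged for seven days with compound at 30 °C before DHE staining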
GRIN3A LBD mod: modulators (binders) of human NR3A ligand-binding domain; AID 1259313; Tm shift relative to glycine control, % at 25 µM; NR3A LBD differential scanning fluorimetry, Tm shift; 0% = protein alone, 100% = glycine-bound protein; 2.5% of 340,000 active;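 active = melting temperature shift of at least 10% of the positive control shift, at one fixed dose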
dFosB activator: mouse delta FosB homodimer activation. P13346. purified delta FosB, TAMRA-CDK5 oligo fluorescence polarization; percent of positive-control signal above neutral wells. activation, % at 25 µM. 0.99% of 340,000 active. AID 493131;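 active = mean activation above about 17%, with every replicate also reaching it, limit read from the data, passing the limit was not always enough; inconclusive = only one of the two conditions met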
UBC13 inh: human UBC13 polyubiquitination inhibition. P61088. 0.47% of 330,000 active. AID 485273. UBC13 polyubiquitin chain formation, TR-FRET. inhibition, % at 20 µM; in the data active = inhibition above about 45%, passing the limit was not always enough; inconclusive = no clear call, values can overlap the other calls
Target sequence (P61088 whole entry, looked up): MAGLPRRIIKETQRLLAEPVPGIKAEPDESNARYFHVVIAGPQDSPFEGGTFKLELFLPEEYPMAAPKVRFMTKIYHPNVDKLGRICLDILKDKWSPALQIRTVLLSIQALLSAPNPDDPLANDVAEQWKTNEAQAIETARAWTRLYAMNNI
Each line names hits and unclear results; the compound was inactive in the other large screens.

CCCC1(C(=O)OC)NC(c2ccc(OC)cc2OC)C2C(=O)N(c3cccc(C(C)=O)c3)C(=O)C21 (stereo unspecified)	none
O=C(c1ccc(COc2ccc(Br)cc2)o1)N1N=C(C(F)F)CC1(O)C(F)F (stereo unspecified)	GRIN3A LBD mod 19
O=C(Cc1ccc(F)cc1)Nc1ccc(Cl)cn1	none
O=C(O)COc1ccccc1/C=N/NC(=O)/C(=C\c1ccc2c(c1)OCO2)NC(=O)c1ccccc1	GRIN3A LBD mod 190.5
O=C(N1CCN(c2ccccn2)CC1)C(Cl)(Cl)Cl	NALP1 inh 55
CCCCCCc1cc2cc(S(=O)(=O)c3ccc(F)c(Cl)c3)c(=O)oc2cc1O	GRIN3A LBD mod 33
Cc1ccc(NC(=O)CCN2C(=O)C3C4CCC(C4)C3C2=O)cc1Cl (stereo unspecified)	GRIN3A LBD mod 18
COc1cccc(C2c3[nH]c4ccccc4c3C[C@H]3C(=O)N(C4CC4)CC(=O)N23)c1 (stereo partly specified)	none
COc1ccc(C(CNC(=O)c2oc3ccccc3c2C)N2CCCC2)cc1 (stereo unspecified)	none (no result: NALP1 inh)
CC(C)(C)C(=O)Nc1sc2c(c1C#N)CCC2	none
O=C(NCCc1ccccc1)[C@@H]1CC=C[C@@H]2CCN(Cc3ccccc3)C(=O)[C@@H]21	none (no result: NALP1 inh)
CC(=O)Nc1ccc(C(=O)N/N=C/c2cc(Br)cc(Br)c2O)cc1	GRIN3A LBD mod 19.4, dFosB activator 96.6
CCCCCCc1cc2cc(C(=O)OCC)c(=O)oc2cc1O	none
OC(CNCc1ccco1)Cn1c2ccc(Br)cc2c2cc(Br)ccc21 (stereo unspecified)	GRIN3A LBD mod 24.0
O=C(CN1C(=O)NC2(CCCCC2)C1=O)N1CCN(S(=O)(=O)c2cccc([N+](=O)[O-])c2)CC1	none (no result: NALP1 inh)
COc1cc2c(cc1NC(=O)/C=C/c1cc(OC)c(OC)c(OC)c1)oc1ccccc12	GRIN3A LBD mod 26.9
O=C(Oc1ccc2ccccc2c1)c1ccccc1	GRIN3A LBD mod 18.9
Cc1nc(NC(=O)CC(C)C)sc1-c1csc(Nc2ccc(Cl)cc2)n1	none
CCNC(=O)c1ccc(=O)n(Cc2ccc(Cl)cc2Cl)c1	none (no result: NALP1 inh)
Cc1ccc(S(=O)(=O)Nc2nc(C)c(C(=O)Nc3ccccc3)s2)cc1	none
Cc1c(C(=O)N2CCCCC2)c(S(=O)(=O)N2c3ccccc3CC2C)c(C)n1C (stereo unspecified)	none
COc1ccc(CCn2c(-c3ccc(Cl)cc3)n[nH]c2=S)cc1OC	NALP1 inh 33
Cc1cc(C)c(N2C(=O)C3C4CC(=O)C(c5ccccc54)C3C2=O)c(C)c1 (stereo unspecified)	none (no result: NALP1 inh)
COc1ccc2cc(C(C)C(=O)N3CCC(C(N)=O)CC3)ccc2c1 (stereo unspecified)	none
O=C(N/N=C/c1ccc(O)cc1)NC12CC3CC(CC(C3)C1)C2	GRIN3A LBD mod 10
CCN(CC)CCCNC(=O)c1cc2c(=O)n(C)c3ccccc3c2n1C	none
CCOC(=O)c1cccc(N2C(=O)Nc3ccccc3N2O)c1	GRIN3A LBD mod 18
O=C(N/N=C/c1ccc(-c2ccc(Br)cc2)o1)c1ccc2c(c1)OCO2	GRIN3A LBD mod 10.8
O=C(N/N=C/c1ccc2c(c1)OCO2)c1cc(-c2ccc(F)cc2)nc2ccccc12	GRIN3A LBD mod 25.0
CC1CCCN(C(=O)COC(=O)CNC(=O)c2sc3ccccc3c2Cl)C1 (stereo unspecified)	none (no result: NALP1 inh)
O=C(CN1C(=O)C(=O)N(Cc2ccccc2)C1=O)Nc1ccc(OC(F)F)cc1	GRIN3A LBD mod 16 (no result: NALP1 inh)
CCN(NC(=O)C(O)(c1ccccc1)c1ccccc1)C(=O)c1ccccc1	none
CCN1C(=O)C(CC(=O)Nc2ccc(F)cc2)N(Cc2cccs2)C1=S (stereo unspecified)	GRIN3A LBD mod 12.6
COc1cc2c(cc1NC(=O)c1ccc(C)c([N+](=O)[O-])c1)oc1ccccc12	none
CCOC(=O)c1c(C)[nH]c(C)c1S(=O)(=O)NC(CC)CN1CCOCC1 (stereo unspecified)	none
CCCN(C(=O)CSc1ccccc1C(=O)O)C1CCS(=O)(=O)C1 (stereo unspecified)	none (no result: NALP1 inh)
CCOc1ccc(/C=N/NC(=O)c2nnn(-c3nonc3N)c2-c2cccs2)cc1	GRIN3A LBD mod 12.7
O=C(N/N=C/c1cccc(OC(=O)c2cccc(Br)c2)c1)c1cccnc1	none
Cc1nn(Cc2ccccc2)c(C)c1/C=N/NC(=O)CNc1cccc(C(F)(F)F)c1	GRIN3A LBD mod 13.1
Cc1ccc(NC(=S)NC(NC(=O)C(C)(C)C)C(Cl)(Cl)Cl)c(C)c1 (stereo unspecified)	none
CN1c2ccccc2C(O)=C(C(=S)Nc2ccc(Cl)cc2)S1(=O)=O	GRIN3A LBD mod 27.8
